The list is not random: actives were taken first. Their share in the collection is about 5.7%.
KB-V1 MDR tox = qHTS assay for MDR1-selective chemotherapeutics: Primary screen using the drug-selected MDR subline cells KB-V1; AID 1347076, 2019; KB-V1 MDR cells viability, CellTiter-Glo, 72 h; 400,000 compounds, 3.4% hits; Potency, µM (titrated, usually from 46.1 µM), most hits filed as cytotoxic; note: potency is the fitted concentration of half-maximal effect; nearly all actives have a fitted effect of over 60% in size
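qHTS viability screen in drug-selected KB-V1 MDR cells: 72 h compound treatment at 37 degrees C, ATP luminescence end point.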
Giardia kill = Small Molecules that selectively kill Giardia lamblia: qHTS. Giardia lamblia trophozoite viability. activity change, % at 7.66 µM, hits read low. 340,000 compounds, 0.15% hits. AID 540267, 2011; in the data active = activity change below about -80%; inconclusive = between about -30% and that limit;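 note: parasites exposed to compound for two days anaerobically before the ATP read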
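Giardia lamblia trophozoites (100 cells/well) were incubated with compounds for 48 h at 37 deg C under anaerobic conditions. Viability was read as ATP content by one-step luminescence after 15-30 min at room temperature.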
PI4K2A block = qHTS for small molecular inhibitors of PI4K2A | purified PI4K2A, ADP-Glo luminescence, 1 h; hits give low values | 420,000 compounds, 0.13% hits | Phosphatidylinositol 4-kinase type 2-alpha (Homo sapiens), Q9BTU6 | activity change, negative = inhibition, % at 76.9 µM; in the data active = activity change below about -50%; inconclusive = mostly about -30% to -49%;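 note: -100% = wells without enzyme as full effect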
Target sequence (Q9BTU6 whole entry, looked up): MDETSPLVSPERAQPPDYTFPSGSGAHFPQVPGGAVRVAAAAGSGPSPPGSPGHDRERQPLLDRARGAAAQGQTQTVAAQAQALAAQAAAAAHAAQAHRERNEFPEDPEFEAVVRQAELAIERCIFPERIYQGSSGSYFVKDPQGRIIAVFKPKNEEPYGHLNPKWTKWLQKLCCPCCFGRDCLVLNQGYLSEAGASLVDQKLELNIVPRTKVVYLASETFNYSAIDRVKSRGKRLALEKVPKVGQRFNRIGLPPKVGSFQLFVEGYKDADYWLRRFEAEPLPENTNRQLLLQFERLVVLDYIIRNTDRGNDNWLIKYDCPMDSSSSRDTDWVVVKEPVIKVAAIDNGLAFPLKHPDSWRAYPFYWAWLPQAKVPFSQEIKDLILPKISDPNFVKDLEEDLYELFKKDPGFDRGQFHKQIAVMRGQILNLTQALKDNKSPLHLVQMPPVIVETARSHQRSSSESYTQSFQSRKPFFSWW
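PI4K2A activity was measured by ADP-Glo luminescence: enzyme (4 ug/mL stock) and phosphatidylinositol (1.2 mM stock) in Tris pH 7.5/MgCl2/EGTA/Triton X-100 buffer were reacted with ATP (300 microM stock) for one hour at ambient temperature.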
KB-3-1 tox = qHTS assay for MDR1-selective chemotherapeutics: Primary screen using the parental adenocarcinoma cell KB-3-1 | KB-3-1 viability, CellTiter-Glo ATP luminescence, 72 h | Potency, µM (titrated, usually from 46.1 µM), usual class: cytotoxic | 400,000 compounds, 1.4% hits; note: potency is the fitted concentration of half-maximal effect; nearly all actives have a fitted effect of over 60% in size
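Screening of KB-3-1 cells (DMEM, 10% FBS, phenol-red free) ran from lowest to highest compound concentration; after 72 h at 37 °C viability was read luminescently and curves fitted.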
A549 viability = Nrf2 qHTS screen for inhibitors: counterscreen for cytotoxicity | A549 ARE-Fluc cells, CellTiter-Fluor viability, 18-24 h | Potency, µM (doses to about 46 µM), for inactives: top-dose activity change, negative = cytotoxicity, usual class: inhibitors | 390,000 compounds, 0.16% hits; note: potency is the fitted concentration of half-maximal effect
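Cytotoxicity counterscreen: CellTiter-Fluor fluorescence was measured in A549 ARE_Fluc cells after 18-24 h of compound exposure in a concentration series. The subsequent BugLite luminescent read reports ARE-luciferase activity.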
Nrf2 inh = Nrf2 qHTS screen for inhibitors; A549 ARE-Fluc reporter, luciferase luminescence, 18-24 h; Potency, µM (series often up to 46 µM), for inactives: top-dose activity change, negative = inhibition, actives largely listed as inhibitors; 360,000 compounds, 2.1% hits; AID 504444, 2011; note: potency is the fitted concentration of half-maximal effect; nearly all actives have a fitted effect of over 60% in size
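Quantitative HTS in A549 cells stably bearing an antioxidant response element-firefly luciferase construct. Inhibition of Nrf2-driven transcription was scored by luminescence after 18-24 h of compound exposure at 37 °C.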
* marks the source's active call; other numbers are inactive results; i = inactive; ? = inconclusive; / = not tested or not shown. Unless noted, calls come from the whole dose curve; as a rule, active = well fitted curve in the direction sought with a large enough effect; inconclusive = small, poorly fitted or top-dose-only effect, or another doubt; inactive = no such curve, though single readings can be large; an effect the other way counts as inactive or inconclusive. Unless noted, % is set by controls: 0 for no effect and ±100 for the full control effect.

SMILES	KB-V1 MDR tox	Giardia kill	PI4K2A block	KB-3-1 tox	A549 viability	Nrf2 inh
Cc1cccc(-n2c3nc(=O)[nH]c(=O)c-3cc3cc([N+](=O)[O-])ccc32)c1	16µM*	-7	-19	?	-18%	?
Nc1nc(SCc2ccc(Br)cc2)[nH]c(=O)c1-c1ccccc1	i	-12	-2	i	2%	-8%
CC(=O)OCCCNc1cc(SCc2ccco2)c2nonc2c1[N+](=O)[O-]	i	23	?	i	16µM*	-2%
Cc1ccc(S(=O)(=O)N2CCN(c3nc(-c4cncnc4)nc4ccccc34)CC2)cc1	/	17	/	/	-4%	-9%
COc1ccc2c(c1)C=C/C2=C\c1ccc(N(C)C)cc1	i	/	/	?	/	/
Cc1csc2ncnc(N3CCN(S(=O)(=O)c4cccc(C(F)(F)F)c4)CC3)c12	?	3	1	i	-21%	5.2µM*
COc1ccc(C(=O)Nc2ccc(N3CCOCC3)cc2)cc1OC	16µM*	4	-12	?	4%	-3%
CCOc1ccc(CCNC(=O)c2ccc3[nH]ccc3c2)cc1OCC	/	/	-4	/	/	/
O=C(c1cc(F)ccc1F)C1CCCN(C(=O)c2ccc(F)cc2Cl)C1 (stereo not given)	12µM*	-4	1	i	4%	?
Cc1cccc(NC(=O)c2nc[nH]c2C(=O)N[C@@H](CC(C)C)C(=O)OC(C)(C)C)c1	?	0	0	12µM*	?	?
COCCNC(=O)CN(CCc1ccccc1)S(=O)(=O)c1ccc(OC)cc1	18µM*	-1	-2	i	-11%	-9%
COc1ccc(C(=O)Cn2c(C)nc([N+](=O)[O-])c2Br)cc1	i	-7	-1	?	-16%	?
CC(C)c1nnc(NC(=O)CCS(=O)(=O)c2nc(-c3cccs3)cc(C(F)(F)F)n2)s1	i	-6	7	i	?	23µM*
Cc1cc(=O)c2ccccc2[nH]1	i	24	-8	i	6%	?
COc1ccc(-c2cc(C(=O)N(C)Cc3ccccc3F)c3ccccc3n2)cc1OC	16µM*	4	-3	i	?	?
CCOC(=O)C(=Cc1ccc(-n2cncn2)cc1)C(=O)OCC	i	-12	7	?	?	18µM*
Cc1cc(C)cc(N/C(N)=N/c2nc(C)cc(C)n2)c1	21µM*	2	-2	?	-4%	6%
CCOc1c(Br)cc(CNC2CCCCCCC2)cc1OC	?	-3	3	?	?	?
COCCNC(=O)c1ccc(CN2CCC(Cc3ccccc3)CC2)cc1	i	11	-3	i	1%	2%
CC[C@H](CCC(=O)N(c1ccccc1)c1ccccc1)C1CC1	/	/	2	/	/	/
O=[N+]([O-])c1ccc(Cl)c(-c2ccc(/C=N/n3cnnc3)o2)c1	i	14	0	i	-4%	1%
OC(c1ccccc1)(c1ccccc1)c1cnc2ccccn12	/	/	-1	/	-3%	-14%
Cc1cccc(-c2noc(-c3cccnc3NCc3ccco3)n2)c1	i	/	-6	i	-5%	?
Cc1cc2c(s1)c1cnn(Cc3ccc4ccccc4c3)c(=O)c1n2C	/	/	/	/	-3%	16%
CCN(CCCNC(=O)c1cn(CC)c2ccc(S(=O)(=O)N(C)C)cc2c1=O)c1cccc(C)c1	16µM*	3	2	?	-18%	?
SMILES	KB-V1 MDR tox	Giardia kill	PI4K2A block	KB-3-1 tox	A549 viability	Nrf2 inh
CCOC(=O)c1cccc(NC(=O)/C=C/c2ccc([N+](=O)[O-])cc2)c1	4.1µM*	11	-2	i	-4%	?
CC1CCN(c2ccc(C(=O)NCCc3ccccc3)cn2)CC1	13µM*	13	0	i	8%	14%
COc1cc(C)c(C)cc1S(=O)(=O)Nc1cccc(-c2ccc(N3CCOCC3)nn2)c1	?	/	0	?	-4%	/
CCOC(=O)C1=C(CN2CCC(C)CC2)NC(=O)NC1c1ccc(OC(C)C)cc1 (stereo not given)	?	/	-1	i	-11%	?
CCc1ccc(C2=CC(c3cc(Br)ccc3F)n3ncnc3N2)cc1 (stereo not given)	9.2µM*	5	2	8.2µM*	?	/
O=C(CSc1nnc(SCc2cccc3ccccc23)s1)Nc1ccccc1-c1ccccc1	/	/	-2	/	/	/
CCC(c1nnnn1CCc1ccccc1)N(Cc1ccco1)Cc1cc2c(C)ccc(C)c2[nH]c1=O (stereo not given)	?	3	-14	?	?	18µM*
CC(O)c1nc2ccccc2n1C/C=C/c1ccccc1 (stereo not given)	15µM*	6	1	i	0%	18%
O=C(CNc1ccc(Br)cc1)Nc1cccc(S(=O)(=O)N2CCCC2)c1	i	10	-3	i	?	21µM*
O=C(NCc1cccs1)C1C2C=CC3(CN(Cc4ccccc4)C(=O)C13)O2 (stereo not given)	/	/	-2	/	/	/
O=C(c1nnsc1S(=O)c1ccc(Cl)cc1)N1CCOCC1 (stereo not given)	13µM*	-9	6	?	-2%	-12%
Cc1ccc(CCc2nnc(SCC(=O)Nc3cc(Cl)ccc3Cl)n2-c2ccccc2)o1	15µM*	-9	9	i	?	?
CC(=O)NC(Cc1ccc2c(c1)OCO2)C(=O)N1CCCC1 (stereo not given)	/	/	-2	/	/	/
COc1cccc(C(=O)NCCS(=O)(=O)N2CCC(C)CC2)c1	23µM*	8	-5	i	-1%	7%
C[C@H]1[C@@H](NC(=O)C(c2ccccc2)c2ccccc2)CC[C@@]23CCCN2C(=O)CCC[C@@H]13	/	/	-4	/	/	/
CNS(=O)(=O)c1cccc(C(=O)OCC(=O)c2cc(C)n(-c3ccc4c(c3)OCO4)c2C)c1	?	-2	-1	?	-10%	-13%
NC[C@H]1O[C@H](O[C@H]2[C@H](O)[C@@H](O[C@H]3O[C@H](CO)[C@@H](O)[C@H](N)[C@H]3O)[C@H](N)C[C@@H]2N)[C@H](N)[C@@H](O)[C@@H]1O	/	/	i	/	/	/
